According to PubChem BioAssay:
Values without a mark were called inactive. Activity calls are given as the source filed them. No stated cut-off is given here; in the data, active means inhibition above about 36%; inactive means the rest.

system: transactivating tegument protein VP16 (Human herpesvirus 1); assay: compounds suppressing VP16-driven luciferase signal – cell-based, luminescence, single concentration, counter-screen for SRC2 inhibitor project (AID 652007); conditions: cell-based VP16 transactivation luciferase reporter, at 8.9 µM, stronger effect = higher value

| Structure (SMILES) | inhibition |
| --- | --- |
| CCOC(=O)c1c(NC(=O)/C=C/C(=O)O)sc(C)c1-c1ccc(C(C)(C)C)cc1 | 32.9% |
| O=c1[nH]c2ccc(Br)cc2c(=O)o1 | 44.5% (active) |
| COCCN(C(=O)CC1C(=O)NCCN1Cc1ccc(-c2ccccc2)cc1)C(C)C (stereo unspecified) | -1.75% |
| O=C(CSc1nc(N2CCOCC2)nc(N2CCOCC2)n1)Nc1ccccc1F | 1.31% |
| Cc1nc2cc(-c3ccccc3)sc2c(=O)n1N | 22.3% |
| O=C(CCCN1C(=O)/C(=C/c2ccccc2)SC1=S)NCCCn1ccnc1 | 35.9% (active) |
| Nc1ncc([N+](=O)[O-])c(Oc2ccccc2F)n1 | -7% |
| O=C(O)CCC(=O)Nc1cccc(-c2csc(-c3ccccc3)n2)c1 | 47.1% (active) |
| Cc1nn(Cc2ccc(C(=O)NC(C)(C)C)o2)c(C)c1Br | 5.83% |
| COc1ccc(CNn2c(-c3cccs3)nc3ccccc3c2=O)cc1OC | -9.43% |
| O=C(CCc1nnc(-c2ccc(-c3ccccc3)cc2)o1)NCCc1ccccn1 | 14.7% |
| CC1CCC(C(C)C)C(OCC(O)CN2CCCC(C)C2)C1 (stereo unspecified) | -4.71% |
| CCOc1ccccc1N1CCN(C(=O)c2cc(-c3cc(OC)ccc3OC)nc3ccccc23)CC1 | -6.34% |
| N/C(=N\OC(=O)c1ccc(Cl)cc1Cl)c1ccccn1 | -75.5% |
| O=C(NC(c1ccc(F)cc1)c1ccc2ccccc2n1)C1CCN(CCOc2ccc(F)cc2)CC1 (stereo unspecified) | -1.57% |
| CCOC(=O)C(=Cc1ccc(-n2cncn2)cc1)C(=O)OCC | 15.5% |
